This is part of a sample that, as a whole, favours compounds with a hit. Of some 83,000 tested, about 20% had one in any assay.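 Percent growth is the endpoint: 0 to 100 indicates growth inhibition (40 means 60% inhibition), 0 means no net growth, and negative values indicate cell death.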 Values without a mark were called inactive. Activity calls are given as the source filed them. Rule for the calls: active = growth percent below 10; inactive = the rest.
Columns and labels:
Test in all cases: NCI-60 one-dose screen, 48 h (100 = growth as untreated, 0 = no growth, -100 = all killed)
Details in all cases: 10 µM unless noted
HCT-15 colon = test system: HCT-15 colon
HT29 colon = test system: HT29 colon
SNB-75 CNS = test system: SNB-75 CNS
SNB-19 CNS = test system: SNB-19 CNS
U251 CNS = test system: U251 CNS
PC-3 prostate = test system: PC-3 prostate
SK-MEL-5 melanoma = test system: SK-MEL-5 melanoma
UACC-62 melanoma = test system: UACC-62 melanoma
LOX IMVI melanoma = test system: LOX IMVI melanoma
SK-MEL-28 melanoma = test system: SK-MEL-28 melanoma
SK-MEL-2 melanoma = test system: SK-MEL-2 melanoma
EKVX NSCLC = test system: EKVX NSCLC
SN12C renal = test system: SN12C renal
UO-31 renal = test system: UO-31 renal
TK-10 renal = test system: TK-10 renal
ACHN renal = test system: ACHN renal
A498 renal = test system: A498 renal
CCRF-CEM leukemia = test system: CCRF-CEM leukemia
MOLT-4 leukemia = test system: MOLT-4 leukemia
CAKI-1 renal = test system: CAKI-1 renal

Cn1cccc1/C=C1\C(=O)Nc2ccccc21 gave a growth (HCT-15 colon) of 50.9%, a growth (HT29 colon) of 103% and a growth (SNB-75 CNS) of 90.3%. It also gave a growth (SNB-19 CNS) of 90.4%, a growth (U251 CNS) of 97.7% and a growth (PC-3 prostate) of 94.2%. The growth (SK-MEL-5 melanoma) was 56.6%, the growth (UACC-62 melanoma) was 90.6% and the growth (LOX IMVI melanoma) was 87.2%. For the same molecule, the growth (SK-MEL-28 melanoma) was 112%, the growth (SK-MEL-2 melanoma) was 114% and the growth (EKVX NSCLC) was 34.4%. For the same molecule, the growth (SN12C renal) was 94%, the growth (UO-31 renal) was 62.9% and the growth (TK-10 renal) was 72.2%. For the same molecule, the growth (ACHN renal) was 98.2%, the growth (A498 renal) was 125% and the growth (CCRF-CEM leukemia) was 104%. It also gave a growth (MOLT-4 leukemia) of 97.7%.
CNCc1cccc2c1OCCOCCN(C)C(=O)CN(C)S(=O)(=O)c1ccc(cc1)-c1cnc(N)c(n1)C(=O)N2 was tested, and the growth (HCT-15 colon) was 66.3%, the growth (HT29 colon) was 11.6% and the growth (SNB-75 CNS) was -19.2% (active). For the same molecule, the growth (SNB-19 CNS) was 25.5%, the growth (U251 CNS) was -62.3% (active) and the growth (PC-3 prostate) was 57.9%. The growth (SK-MEL-5 melanoma) was 55.4%, the growth (UACC-62 melanoma) was 4.98% (active) and the growth (LOX IMVI melanoma) was 10.3%. The growth (SK-MEL-28 melanoma) was -85.8% (active), the growth (SK-MEL-2 melanoma) was 4.91% (active) and the growth (EKVX NSCLC) was 41.8%. For the same molecule, the growth (SN12C renal) was 20.7%, the growth (UO-31 renal) was 101% and the growth (TK-10 renal) was 11.5%. The growth (ACHN renal) was -2.97% (active), the growth (A498 renal) was 70.3% and the growth (CCRF-CEM leukemia) was -18.4% (active). The growth (MOLT-4 leukemia) was -1.69% (active).
In the case of O=P(O)(O)OCC1OC(n2cnc3c(NCc4ccccc4)ncnc32)C(O)C1O (configuration not stated), the growth (HCT-15 colon) is reported as 9.47% (active), the growth (HT29 colon) is reported as 23.3% and the growth (SNB-75 CNS) is reported as 49.9%. For the same molecule, the growth (SNB-19 CNS) was 40.8%, the growth (U251 CNS) was 47.3% and the growth (PC-3 prostate) was 19.2%. For the same molecule, the growth (SK-MEL-5 melanoma) was 84.1%, the growth (UACC-62 melanoma) was 38.4% and the growth (LOX IMVI melanoma) was -8.76% (active). The growth (SK-MEL-28 melanoma) was 127%, the growth (SK-MEL-2 melanoma) was 85.2% and the growth (EKVX NSCLC) was 24.7%. It also gave a growth (SN12C renal) of 19.7%, a growth (UO-31 renal) of 41.2% and a growth (TK-10 renal) of 10.9%. For the same molecule, the growth (ACHN renal) was 8.81% (active), the growth (A498 renal) was -11.5% (active) and the growth (CCRF-CEM leukemia) was 2.68% (active). The growth (MOLT-4 leukemia) was 21.7%.
Work on CCC/C(=N\NC(N)=O)C(OC)OC yielded a growth (HCT-15 colon) of 105%, a growth (HT29 colon) of 97.8% and a growth (SNB-75 CNS) of 67.9%. The growth (SNB-19 CNS) was 102%, the growth (U251 CNS) was 92.3% and the growth (PC-3 prostate) was 97%. It also gave a growth (SK-MEL-5 melanoma) of 100%, a growth (UACC-62 melanoma) of 100% and a growth (LOX IMVI melanoma) of 84.4%. For the same molecule, the growth (SK-MEL-28 melanoma) was 96.4%, the growth (SK-MEL-2 melanoma) was 104% and the growth (EKVX NSCLC) was 111%. The growth (SN12C renal) was 107%, the growth (UO-31 renal) was 89.3% and the growth (ACHN renal) was 105%. It also gave a growth (CAKI-1 renal) of 114%, a growth (A498 renal) of 91.1% and a growth (CCRF-CEM leukemia) of 106%. The growth (MOLT-4 leukemia) was 121%.
For COc1ccc(/C(C)=C(\c2ccc(OCCN3CCCCCC3)cc2)c2ccc(OC(=O)c3ccccc3)cc2)cc1, the growth (HCT-15 colon) was 12.1%, the growth (HT29 colon) was -3.62% (active) and the growth (SNB-75 CNS) was 83.3%. For the same molecule, the growth (SNB-19 CNS) was 62.8%, the growth (U251 CNS) was 31.7% and the growth (PC-3 prostate) was 39.6%. For the same molecule, the growth (SK-MEL-5 melanoma) was 42.8%, the growth (UACC-62 melanoma) was 19.1% and the growth (LOX IMVI melanoma) was -51% (active). The growth (SK-MEL-28 melanoma) was 54.9%, the growth (SK-MEL-2 melanoma) was 54.6% and the growth (EKVX NSCLC) was 74.4%. The growth (SN12C renal) was 56.2%, the growth (UO-31 renal) was 26.2% and the growth (ACHN renal) was 72.3%. For the same molecule, the growth (CAKI-1 renal) was 52.9%, the growth (A498 renal) was 82.1% and the growth (CCRF-CEM leukemia) was 26.8%. The growth (MOLT-4 leukemia) was 17.4%.
Molecule Cc1nn(-c2ccccc2)c(N2CCCCC2)c1/C=N/NC(=O)Cn1c(=O)sc2ccccc21 has a growth (HCT-15 colon) of 61.3%, a growth (HT29 colon) of 57.3% and a growth (SNB-75 CNS) of 75%. The growth (SNB-19 CNS) was 70.9%, the growth (U251 CNS) was 73.4% and the growth (PC-3 prostate) was 61.7%. The growth (SK-MEL-5 melanoma) was 73.7%, the growth (UACC-62 melanoma) was 64.3% and the growth (LOX IMVI melanoma) was 60.3%. It also gave a growth (SK-MEL-28 melanoma) of 114%, a growth (SK-MEL-2 melanoma) of 88.9% and a growth (EKVX NSCLC) of 74.5%. For the same molecule, the growth (SN12C renal) was 85%, the growth (UO-31 renal) was 48.1% and the growth (ACHN renal) was 66.8%. For the same molecule, the growth (CAKI-1 renal) was 34.7%, the growth (A498 renal) was 80.7% and the growth (CCRF-CEM leukemia) was 84.7%. The growth (MOLT-4 leukemia) was 54.7%.
Molecule N#Cc1c(-c2cccc([N+](=O)[O-])c2)cc(-c2ccc(Nc3nc(Nc4ccc(F)cc4)nc(Nc4ccc(F)cc4)n3)cc2)nc1N has a growth (HCT-15 colon) of 103%, a growth (HT29 colon) of 113% and a growth (SNB-75 CNS) of 102%. For the same molecule, the growth (SNB-19 CNS) was 104%, the growth (U251 CNS) was 110% and the growth (PC-3 prostate) was 92%. For the same molecule, the growth (SK-MEL-5 melanoma) was 84.4%, the growth (UACC-62 melanoma) was 110% and the growth (LOX IMVI melanoma) was 97.9%. It also gave a growth (SK-MEL-28 melanoma) of 114%, a growth (SK-MEL-2 melanoma) of 68.1% and a growth (EKVX NSCLC) of 137%. For the same molecule, the growth (SN12C renal) was 137%, the growth (UO-31 renal) was 83.7% and the growth (TK-10 renal) was 128%. The growth (ACHN renal) was 108%, the growth (A498 renal) was 115% and the growth (CCRF-CEM leukemia) was 78%. It also gave a growth (MOLT-4 leukemia) of 84.6%.
In the case of Cn1cc(-c2ccc3cc(-c4ccc(CC(=O)Nc5cc(C(C)(C)C)on5)cc4)cnc3c2)cn1, the growth (HCT-15 colon) is reported as 10.9%, the growth (HT29 colon) is reported as 38.8% and the growth (SNB-75 CNS) is reported as 28.4%. For the same molecule, the growth (SNB-19 CNS) was 34.7%, the growth (U251 CNS) was 2.41% (active) and the growth (PC-3 prostate) was 21.1%. For the same molecule, the growth (SK-MEL-5 melanoma) was 26.7%, the growth (UACC-62 melanoma) was 10.8% and the growth (LOX IMVI melanoma) was 30.4%. For the same molecule, the growth (SK-MEL-28 melanoma) was 29.1%, the growth (SK-MEL-2 melanoma) was 18.9% and the growth (EKVX NSCLC) was 38.8%. For the same molecule, the growth (SN12C renal) was 16.7%, the growth (UO-31 renal) was 9.45% (active) and the growth (TK-10 renal) was 43.9%. The growth (ACHN renal) was -23% (active), the growth (A498 renal) was -4.2% (active) and the growth (CCRF-CEM leukemia) was 3.44% (active). The growth (MOLT-4 leukemia) was 4.87% (active).

From PubChem BioAssay (NCI)
